In the library only some 3.9% were active in any assay of this set; here they are far more common.
SARS 3CLpro inh: SARS-CoV 3CLpro protease inhibition; actives 0.14% (n = 290,000); recombinant SARS-CoV 3CLpro, quenched FRET peptide cleavage; inhibition, % at 6 µM; P0C6X7; in the data active = inhibition above about 12%
VHR inh abs: blocks human VHR1 dual specificity phosphatase. actives 0.52% (n = 290,000). inhibition, % at 13.3 µM. recombinant VHR phosphatase, pNPP absorbance. P51452; in the data active = inhibition above about 50%
Target sequence (P51452 whole entry, looked up): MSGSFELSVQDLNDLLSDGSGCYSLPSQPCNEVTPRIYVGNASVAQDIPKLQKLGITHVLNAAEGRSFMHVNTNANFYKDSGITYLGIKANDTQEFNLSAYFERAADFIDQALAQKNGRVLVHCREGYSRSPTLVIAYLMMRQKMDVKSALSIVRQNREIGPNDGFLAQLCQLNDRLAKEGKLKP
BoNT F protease: BoNT F light chain protease inhibition; Multiplex microsphere protease cleavage assay, flow cytometry; inhibition, % at 10 µM; actives 0.22% (n = 360,000); in the data active = inhibition above about 35%, passing the limit was not always enough; inconclusive = no clear call, values can overlap the other calls; also: plate controls were buffer without enzyme for full effect and enzyme alone for no effect
Anthrax LF prot: inhibitors of Bacillus anthracis lethal factor protease; P15917; multiplex microsphere protease cleavage assay, LF; inhibition, % at 10 µM; actives 0.12% (n = 360,000); AID 588501; also: plate controls were buffer without enzyme for full effect and enzyme alone for no effect
Bead autofluor: counter-screen for toxin protease inhibitors: compound fluorescence | compound autofluorescence counterscreen, microsphere flow cytometry; stronger effect = higher value | actives 3.1% (n = 360,000) | fluorescence intensity (concentration not given with the values); in the data active = fluorescence intensity above about 16000; inconclusive = no clear call, values can overlap the other calls
BoNT A protease: inhibitors of Botulinum neurotoxin A light chain protease | multiplex microsphere protease substrate cleavage, flow cytometry | inhibition, % at 10 µM | actives 0.17% (n = 360,000) | AID 588499; also: plate controls were buffer without enzyme for full effect and enzyme alone for no effect
An asterisk follows results filed as active; ? = inconclusive; / = no result shown; ! = not confirmed by another sample. Rule as the data show it, unless noted: active = inhibition above about 30%; inconclusive = no clear call, values can overlap the other calls; inactive = below that.

SMILES	SARS 3CLpro inh	VHR inh abs	BoNT F protease	Anthrax LF prot	Bead autofluor	BoNT A protease
CC1(C(=O)NS(=O)(=O)c2ccccc2OC(F)(F)F)CCN1C(=O)c1ccco1 (configuration not stated)	/	/	-4.7	-4.4	3756	-0.2
COC(CNC(=O)c1ccc2c(c1)nc(C)n2-c1ccc(F)c(F)c1)OC	-0.3	17.8	4.6	-2.0	22581*	1.2
Oc1ccc(-c2csc(Nc3ncccn3)n2)cc1	2.7	-4.4	-1.6	-2.6	4039	-0.1
COc1ccc(N2CCN(C3CCCN(S(=O)(=O)c4ccccc4)C3)CC2)cc1 (configuration not stated)	1.9	6.5	/	/	/	/
O=C(Nc1ccc2[nH]ncc2c1)c1ccccc1Cl	4.9	12.6	-24.0	-13.3	3831	-0.3
Cc1ccc(C)c(NC(=O)CSc2nnc(CCCCCNC(=O)OC(C)(C)C)o2)c1	-2.1	9.7	-15.0	-1.9	26977*	-7.6
COc1ccc(C(=O)NCc2ccc3c(c2)OCO3)cc1	0.1	18.4	-3.0	-1.8	4493	-0.2
O=C(C[n+]1cc(Br)cc2ccccc21)c1ccc(Br)cc1	2.5	-22.7	-1.2	45.3*	6312	120.0*
CCC(CC)C(=O)Oc1c(C(=O)N(C)C)cccc1-c1ccccc1	/	/	-1.6	-6.5	4241	0.2
COc1ccc(S(=O)(=O)N2CCOCC2)cc1N=Nc1sc(N)nc1-c1ccccc1	1.9	55.6*	-9.3	-1.3	1818	-0.5
Cc1cc(=O)[nH]c(SCC(=O)N2C(C)CCCC2C)n1 (configuration not stated)	5.2	-9.4	4.4	1.9	5447	1.7
Cc1ccc(Cn2ccc(NC(=O)c3cc(-c4ccccc4)on3)n2)cc1	-2.5	25.6	-12.5	-4.2	8729	?
CC(C)Cn1nc(NC(=O)C(C)(C)C)c2cc3ccccc3nc21	-0.9	10.4	-7.2	4.1	7060	-0.6
COc1ccc(OC)c2c1C(=O)c1ccccc1C2=O	-0.1	4.6	/	/	/	/
COc1ccc(-c2csc(NC(=O)CCNC(=O)c3ccco3)n2)cc1	/	/	-4.3	-4.4	3699	0.2
CC1(C)CC(=O)C(C=NCCCn2ccnc2)=C(O)C1	-3.6	-2.6	2.0	-1.4	21981*	1.2
Cn1cccc1/C=N/NC(=O)Cc1cccs1	1.2	29.8	?	43.0*	3872	-0.7
COc1cc(CN2CCC(C(=O)N3CCN(c4ccccc4F)CC3)CC2)cc(OC)c1OC	-4.5	28.6	-3.3	-2.0	16517*	-1.3
O=C(COC(=O)c1ccc2ccccc2n1)Nc1ncc(C(F)(F)F)cc1Cl	0.6	-14.3	1.7	2.8	22793*	-0.6
Cc1ccc(C(=O)Nc2nc(=O)n(C)s2)cc1	1.1	13.9	0.2	-1.7	22548*	?
C=CCn1c(=O)c2ccccc2n2c(SCC(=O)/C(C#N)=C(\C)N)nnc12	2.1	1.9	-2.0	-0.4	24633*!	?
CCOC(=O)CNC(=O)N1CCCC(C(=O)c2cccc(Cl)c2)C1 (configuration not stated)	-2.4	-13.6	7.5	0.3	2168	0.0
O=C(NCc1cccnc1)c1noc2c1CCCC2	-4.4	7.2	2.0	-9.4	21847*	3.6
Cc1ccccc1CN(C)C(=O)[C@H](Cc1ccccc1)NC(=O)c1ccco1	/	/	6.5	-9.6	3123	-0.2
Cc1c(CCC(=O)NCCC(=O)O)c(=O)oc2c(C)c3oc4c(c3cc12)CCCC4	-6.2	7.2	-21.0	-2.9	2963	0.2
SMILES	SARS 3CLpro inh	VHR inh abs	BoNT F protease	Anthrax LF prot	Bead autofluor	BoNT A protease
CN1C(=O)CC(C(=O)Nc2ccccc2F)SC1=Nc1ccc2c(c1)OCO2 (configuration not stated)	2.2	12.9	-0.8	-4.2	3883	-1.1
O=C(Cn1cnc2ccccc2c1=O)Nc1ccc2c(c1)CCC2	1.3	11.9	1.4	-2.4	23574*	-1.3
Cc1ccccc1/C(N)=N/OC(=O)/C=C/c1ccccc1	4.5	-2.1	0.0	-3.8	22804*	1.4
c1cncc(Nc2nc(-c3ccncc3)cs2)c1	1.9	15.3	-1.4	-0.5	18714*	2.7
CCCCc1ccc(N2C(=NC(=O)C3CCCO3)SC3CS(=O)(=O)CC32)cc1 (configuration not stated)	1.6	-14.4	-7.9	-3.2	5719	-1.7
C[C@H](CO)N1C[C@H](C)[C@@H](CN(C)C(=O)CN2CCOCC2)Oc2ncc(-c3cncnc3)cc2C1=O	/	/	-3.8	-6.5	2914	0.1
Cc1ccc(S(=O)(=O)Cc2ccc(C(=O)NCCCN3CCCC3=O)o2)cc1	-1.1	26.4	-2.1	-1.8	20958*	-1.4
CC(=NCCCN1CCCCC1)c1c(O)n(Cc2ccccc2)c(=O)[nH]c1=O	-4.5	2.9	13.0	4.3	3960	2.8
COc1ccc(S(=O)(=O)N=N/C=C2\C=CC=CN2O)cc1OC	/	/	-9.8	-4.4	2930	-0.3
Nc1c(C(=O)NCc2ccc3c(c2)OCO3)c2nc3ccccc3nc2n1CCCN1CCOCC1	-2.8	2.7	-14.3	4.8	11356	16.3
CC(/C=N/NC(=O)c1cc(-c2ccncc2)nc2ccccc12)=C\c1ccco1	1.9	8.4	-0.7	-6.3	16302*	1.2
O=C(Nc1c(C(=O)N2CCOCC2)cnn1-c1ccccc1)c1ccccc1F	3.4	19.6	-2.2	-0.4	6084	-1.1
O=C(Nc1cccnc1)Nc1cc(Cl)cc(Cl)c1	11.6	17.7	0.1	-1.5	1994	-0.5
COc1ccc(CNc2cc(C)ccc2C)c(OC)c1OC	-4.7	-0.9	-6.7	-3.4	19482*	-0.3
Nc1nnc(SCc2ccc(F)cc2)s1	3.0	1.2	-1.0	-0.5	23088*	?
O=C(Nc1ccccc1Oc1ccccc1)c1cccc([N+](=O)[O-])c1	4.6	0.2	-2.8	-1.4	20430*	?
COc1ccc(-c2cc3nc(C4CCN(C(=O)OC(C)(C)C)CC4)c(C(=O)O)cn3n2)cc1	5.4	11.3	3.7	0.2	22638*	1.0
Cc1cc2ccccc2n1CCNC(=O)c1cccs1	3.9	-2.4	-135.7	-97.1	1143	78.7*
CCC(c1nnnn1-c1c(C)cccc1C)N1CCN(CCN2CCOCC2)CC1 (configuration not stated)	/	/	-1.6	-6.7	5947	0.2
CC(=O)NCCn1c(SCC(=O)c2ccccc2)nc2ccccc2c1=O	1.4	25.0	-4.6	-0.3	23027*	-2.3
NNC(=O)c1nc(-c2ccccc2)n2c1CCCCC2	0.1	15.5	-1.1	0.9	20671*	?

Assay outcomes from PubChem BioAssay.
